According to PubChem BioAssay AID1224904 (Broad Institute, 2016):
The campaign covered roughly 37,000 compounds. About 290 (0.78%) were called active. Roughly 10% stayed inconclusive and do not appear here.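 The calls were made as follows: active = mean inhibition of at least 10% in the main channel, exceeding the control channel by a set limit; inconclusive = inhibition of 10% or more but channel gap under a set limit; inactive = mean inhibition below 10%.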 For the sample, actives were picked, then their nearest neighbours and some compounds at random.

Assay: DUX4 transcriptional activity inhibition in cells – 293T cells, Gaussia and Italica luciferase, primary screen (AID 1224904);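 as to activity change, negative = inhibition: 0% = median of neutral control wells and -100% = median of positive control wells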
Conditions: 293T-iDUX4 ZSCAN4-Gaussia luciferase reporter, 24 h, stronger effect = lower value, concentration not given here; for Gaussia minus Italica difference: measured here: selective DUX4 reporter inhibition
[1] = measured here: Italica tet-on control reporter

SMILES	activity change, negative = inhibition	activity change, negative = inhibition [1]	Gaussia minus Italica difference
CCCNC(=O)Nc1ccc2c(c1)C(=O)N(C)C[C@H](OC)[C@H](C)CN[C@@H](C)CO2	5.48% (inactive)	4.45%	1.03%
C[C@@H]1CN([C@@H](C)CO)C(=O)c2c(c3ccccc3n2C)-c2ccccc2CO[C@H]1CN(C)C(=O)C1CC1	7.74% (inactive)	14.6%	-6.9%
CN1CCN(C(=O)C[C@@H]2CC[C@@H]3[C@H](COC[C@H](O)CN3CC3CCOCC3)O2)CC1	7.66% (inactive)	11.6%	-3.98%
CS(=O)(=O)N1C[C@@H](O)COC[C@@H]2O[C@H](CC(=O)NC3Cc4ccccc4C3)CC[C@H]21	6.74% (inactive)	-3.08%	9.82%
C[C@@H]1CN([C@@H](C)CO)C(=O)Cc2cc(NC(=O)Nc3cccc4ccccc34)ccc2O[C@H]1CN(C)S(=O)(=O)c1ccc(Cl)cc1	-2.17% (inactive)	3.22%	-5.4%
CNC(=O)C[C@H]1CC[C@@H]2[C@H](COc3ccc(NC(=O)Nc4ccc(F)c(F)c4)cc3C(=O)N2C)O1	-0.979% (inactive)	-3.84%	2.86%
CCCNC(=O)N1C[C@@H](C)[C@@H](OC)CN(C)C(=O)c2ccc(NC(=O)C3CCC3)cc2OC[C@@H]1C	-2.74% (inactive)	-2.2%	-0.535%
CO[C@@H]1CC[C@@H]2CCOc3c(C#N)cccc3C(=O)N(C)C[C@@H](C)C(=O)N(C)C[C@@H]1O2	-3.12% (inactive)	-1.5%	-1.62%
COc1ccc(C#Cc2ccc3c(c2)[C@H]2[C@H](CCN2Cc2nccs2)[C@@H](CO)N3)cc1	-46.9% (active)	-18.3%	-28.6%
CCC(=O)N1[C@H](CO)[C@@H]2c3ccccc3N(S(=O)(=O)c3ccccc3C)C[C@@H]21	-0.934% (inactive)	-0.843%	-0.0907%
O=C(CC1CC1)Nc1ccc2c(c1)[C@@H]1C[C@@H](CC(=O)NC3CCCCC3)O[C@H](CO)[C@@H]1O2	5.02% (inactive)	5.44%	-0.425%
CC(C)[C@@H]1COCn2nncc2CCCC(=O)N1	-6.02% (inactive)	7.14%	-13.2%
C[C@@H](NC(=O)C[C@H]1CC[C@@H](NC(=O)Cc2ccccn2)[C@@H](CO)O1)c1ccccc1	14.3% (inactive)	1.74%	12.6%
O=C([C@H]1[C@H](CO)[C@H]2Cn3c(cccc3=O)[C@@H]1N2Cc1cocn1)N1CCCCC1	0.941% (inactive)	1.28%	-0.343%
CCC(=O)N(C)C[C@H]1[C@H](c2ccc(-c3ccccc3F)cc2)[C@@H](CO)N1C(C)=O	3.08% (inactive)	7.42%	-4.34%
CO[C@@H]1CN(C)C(=O)c2cc(NS(=O)(=O)c3cn(C)cn3)ccc2OC[C@@H](C)N(CCC(F)(F)F)C[C@H]1C	2.8% (inactive)	2.78%	0.0206%
CCS(=O)(=O)N1[C@H](CO)[C@@H](c2ccc(C#CC(C)C)cc2)[C@@H]1C#N	-1.24% (inactive)	-0.906%	-0.33%
CN(C)CC#Cc1ccc([C@@H]2[C@H](CO)N3CCCCN(C(=O)Nc4ccc(F)cc4)C[C@@H]23)cc1	15.2% (inactive)	5.12%	10.1%
CO[C@H]1CN(C)C(=O)c2ccc(NC(=O)c3cccc(F)c3)cc2OC[C@@H](C)N(C(C)=O)C[C@@H]1C	1.79% (inactive)	2.12%	-0.333%
COc1ccc2c3c([nH]c2c1)[C@@H](CO)N(C(=O)NC(C)C)CC31CN(C(=O)C2CCCC2)C1	6.7% (inactive)	0.3%	6.4%
O=C(NC[C@@H]1[C@@H](c2ccccc2)[C@H](CO)N1C(=O)Cc1cccnc1)C1CC1	3.18% (inactive)	4.6%	-1.42%
COCC(=O)N1[C@@H](CO)[C@H](c2ccccc2)C12CN(C(=O)NC1CCCCC1)C2	12.7% (inactive)	4.2%	8.54%
O=C(Nc1cccc(F)c1)N1CCCCN2[C@H](CO)[C@H](c3ccc(C#CC4CC4)cc3)[C@@H]2C1	-32.4% (active)	5.1%	-37.5%
Cc1noc(C)c1S(=O)(=O)N(C)C[C@@H]1OCc2ccccc2-c2ccccc2C(=O)N([C@@H](C)CO)C[C@H]1C	1.81% (inactive)	12.5%	-10.7%
CN1C(=O)c2cc(NC(=O)c3cscn3)ccc2OC[C@H]2O[C@@H](CC(=O)NCC3CC3)CC[C@H]21	-3.18% (inactive)	-1.57%	-1.61%
COCC(=O)N1CC2(C1)[C@H](c1ccc(-c3cccc(F)c3)cc1)[C@@H](CO)N2C(=O)COC	6.28% (inactive)	3.24%	3.04%
CCC(=O)N1CC2(C1)CN(Cc1nccs1)[C@@H](CO)c1c2c2ccc(OC)cc2n1C	20% (inactive)	2.76%	17.3%
C[C@@H]1CN([C@@H](C)CO)C(=O)c2c(c3ccccc3n2C)-c2ccccc2CO[C@H]1CN(C)S(=O)(=O)c1cccs1	-5.46% (inactive)	-1.09%	-4.37%

SMILES	activity change, negative = inhibition	activity change, negative = inhibition [1]	Gaussia minus Italica difference
CCCNC(=O)N1C[C@@H](O)COC[C@H]2O[C@H](CC(=O)NCCCN3CCOCC3)CC[C@@H]21	5.88% (inactive)	6.39%	-0.509%
CN(C)C(=O)c1cccc(-c2ccc(C3[C@@H]4CN(S(=O)(=O)c5ccc(F)cc5)C[C@H]3N4)cc2)c1 (some centres not stated)	-0.156% (inactive)	-4.49%	4.34%
C[C@H](NC(=O)C[C@H]1C=C[C@H](NS(=O)(=O)c2cccc(F)c2)[C@@H](CO)O1)c1ccccc1	2.8% (inactive)	1.12%	1.67%
C[C@@H]1CN([C@H](C)CO)S(=O)(=O)c2ccc(C#CC3CCCC3)cc2O[C@@H]1CN(C)Cc1ccccc1C(=O)O	-1.04% (inactive)	-2.07%	1.03%
O=C(Nc1ccccc1F)N1C[C@H]2[C@@H](c3ccccc31)[C@H](CO)N2C(=O)c1ccccn1	-3.65% (inactive)	-2.86%	-0.784%
CCCNC(=O)C[C@@H]1CC[C@H]2[C@H](COc3ccc(NS(=O)(=O)c4ccccc4C)cc3C(=O)N2C)O1	1.9% (inactive)	7.5%	-5.61%
CCCNC(=O)[C@@H]1[C@@H](CO)[C@@H]2Cn3c(cccc3=O)[C@H]1N2C(=O)Nc1cc(F)ccc1F	6.78% (inactive)	10.8%	-3.98%
CCS(=O)(=O)N1CCC2(CC1)CN[C@H](CO)c1c2c2ccc(OC)cc2n1C	14.5% (inactive)	10.9%	3.59%
CN(C)C(=O)C[C@@H]1C[C@H]2c3cc(NC(=O)Nc4ccccc4F)ccc3O[C@H]2[C@@H](CO)O1	1.79% (inactive)	4.62%	-2.83%
COCC(=O)Nc1ccc2c(c1)OC[C@@H](C)N(C(=O)CC1CC1)C[C@@H](C)[C@@H](OC)CN(C)C2=O	-1.74% (inactive)	-0.0881%	-1.65%
CC(C)CC#Cc1ccc([C@@H]2[C@@H](CO)N3C(=O)CN(C(=O)c4cnccn4)C[C@@H]23)cc1	-2.25% (inactive)	4.38%	-6.63%
COCC#Cc1cnc2c(c1)C(=O)N([C@H](C)CO)C[C@H](C)[C@H](CN(C)Cc1ccc(-c3ccccc3)cc1)O2	-1.2% (inactive)	-1.59%	0.393%
CCNC(=O)[C@H]1[C@H](CO)[C@H]2Cn3c(ccc(-c4ccc(OC)cc4)c3=O)[C@H]2N1Cc1ccccc1	-4.11% (inactive)	-4.47%	0.354%
CCN(C[C@@H]1[C@H](c2ccccc2)[C@@H](CO)N1CC1CC1)C(=O)c1ccccn1	-3.34% (inactive)	-1.85%	-1.49%
O=C(c1ccccc1F)N1C[C@@H]2[C@H](c3ccccc31)[C@H](CO)N2C(=O)C1CCCC1	1.9% (inactive)	3.72%	-1.83%
O=C(C[C@@H]1CC[C@@H]2[C@H](COC[C@H](O)CN2CC2CCOCC2)O1)NCC1CCCCC1	3.21% (inactive)	11.5%	-8.33%
C[C@H](NC(=O)C[C@@H]1C=C[C@H](NC(=O)CN2CCOCC2)[C@H](CO)O1)c1ccccc1	4.92% (inactive)	1.16%	3.76%
O=C1CCC(=O)N[C@H](c2ccccc2)C/C=C\CCN1	-2.86% (inactive)	-3.05%	0.183%
COc1ccccc1CN1CC[C@@H]2[C@@H](CO)Nc3ccc(C#Cc4ccccc4)cc3[C@@H]21	-0.512% (inactive)	16%	-16.5%
COCC(=O)Nc1ccc2c(c1)C(=O)N(C)[C@@H]1CC[C@H](CC(=O)NCCc3ccccc3)O[C@@H]1CO2	0.635% (inactive)	5.13%	-4.5%
CN1c2ccc(-c3ccccc3F)cc2[C@@H]2[C@@H](CCN2C(=O)CN2CCOCC2)[C@H]1CO	0.948% (inactive)	9.9%	-8.96%
CCCNC(=O)[C@@H]1[C@@H](CO)[C@@H]2Cn3c(cccc3=O)[C@H]1N2C(=O)C1CCC1	-0.71% (inactive)	1.58%	-2.29%
O=C(CN1CCOCC1)N1CCCCN2[C@H](CO)[C@H](c3ccc(Br)cc3)[C@H]2C1	9.07% (inactive)	-4.46%	13.5%
CN(C)C(=O)c1cccc(-c2ccc3c(c2)[C@H]2[C@H](CCN2C(=O)c2cccnc2)[C@H](CO)N3)c1	-0.714% (inactive)	0.0796%	-0.793%
COc1ccc2c3c(n(C)c2c1)[C@@H](CO)N(C(=O)C1CC1)CC31CN(C(=O)C2CCOCC2)C1	9.17% (inactive)	2.05%	7.12%
COc1cccc(-c2ccc([C@@H]3[C@@H](CO)N(C(=O)c4ccccn4)[C@H]3C#N)cc2)c1	5.81% (inactive)	-1.92%	7.74%
C[C@@H]1CN([C@@H](C)CO)C(=O)c2c(c3ccccc3n2C)-c2ccccc2CO[C@@H]1CN(C)Cc1ccc2c(c1)OCCN2C	-2.06% (inactive)	2.22%	-4.27%
